Targets with a hit are over-represented here; the source holds about 7,900 in all. About 0.6% of all pairs of compound and target were hits.
Columns and labels:
Test in all cases: log2 fold change, soluble protein after heating vs DMSO (PISA); higher = thermal stabilisation; K562 cells, 10 uM, 30 min; active = over 0.2 and 3.5 SD of the protein, either way, in both replicates (recomputed)
[1] = compound: CC1=C(C=C(C=C1)NC(=O)C2=CC(=CC=C2)C(C)(C)C#N)NC3=CC4=C(C=C3)N=CN(C4=O)C
In short: (§1)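 Quantification of soluble protein used TMTpro 16plex LC-MS/MS, with channel sums equalised. Samples were the supernatant after 21,000xg for 90 min of pooled aliquots from K562 cells (2×10^6 cells/mL) treated with 10 μM compound for 30 min, heated for 3 min over 48°C-58°C, and extracted in PBS with 0.5% NP-40 at 4°C. Values, from duplicates, describe thermal stability against control samples on a log2 fold-change scale.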

[2] = compound: CC1=C(C=C(C=C1)NC(=O)C2=CC(=CC=C2)N(C)C)NC(=O)C3=CC=C(C=C3)O
In short: as §1

[3] = compound: CC1=CC=C(C=C1)SC2=C3C=C(SC3=CN=C2)C(=O)N
In short: as §1

[4] = compound: CC1=NC(=CC=C1)C2=C(N=C(N2)C(C)(C)C)C3=CC4=NC=CN=C4C=C3
In short: as §1

Nexturastat A = compound: CCCCN(Cc1ccc(C(=O)NO)cc1)C(=O)Nc1ccccc1 [Nexturastat A]
In short: as §1

vemurafenib = compound: CCCS(=O)(=O)Nc1ccc(F)c(C(=O)c2c[nH]c3ncc(-c4ccc(Cl)cc4)cc23)c1F [vemurafenib]
In short: as §1

[5] = compound: CCCS(=O)(=O)Nc1ccc(F)c(C(=O)c2c[nH]c3ncc(Cl)cc23)c1F
In short: as §1

[6] = compound: CCCc1cc(C)[nH]c(=O)c1CNC(=O)c1cc(-c2ccnc(N3CCN(C)CC3)c2)cc2c1cnn2C(C)C
In short: as §1

givinostat = compound: CCN(CC)Cc1ccc2cc(COC(=O)Nc3ccc(C(=O)NO)cc3)ccc2c1 [givinostat]
In short: as §1

barasertib = compound: CCN(CCCOc1ccc2c(Nc3cc(CC(=O)Nc4cccc(F)c4)[nH]n3)ncnc2c1)CCOP(=O)(O)O [barasertib]
In short: as §1

Measured: log2 fold change

ILKAP (UniProt Q9H0C8)
inactive: [1] -0.026 | [2] -0.117 | [3] 0.072 | [4] 0.168 | Nexturastat A 0 | vemurafenib 0.08 | [5] 0.082 | [6] 0.063 | givinostat 0.071 | barasertib 0.07

LIAS (UniProt O43766)
inactive: [1] -0.044 | [2] 0.119 | [3] -0.128 | [4] -0.002 | Nexturastat A -0.057 | vemurafenib -0.013 | [5] -0.13 | [6] -0.01 | givinostat -0.06 | barasertib -0.001

IPO7 (UniProt O95373)
inactive: [1] 0.004 | [2] -0.007 | [3] 0.035 | [4] 0.035 | Nexturastat A 0.009 | vemurafenib 0.025 | [5] 0.081 | [6] -0.007 | givinostat 0.009 | barasertib 0.047

LRBA (UniProt P50851)
inactive: [1] -0.011 | [2] 0 | [3] -0.011 | [4] 0.001 | Nexturastat A -0.046 | vemurafenib 0.01 | [5] 0.031 | [6] -0.025 | givinostat 0.008 | barasertib 0.038

KPNA1 (UniProt P52294)
inactive: [1] -0.034 | [2] -0.056 | [3] -0.021 | [4] -0.041 | Nexturastat A 0.084 | vemurafenib 0.035 | [5] 0.026 | [6] 0.034 | givinostat 0.086 | barasertib 0.012

MAP3K7 (UniProt O43318)
inactive: [1] -0.008 | [2] -0.039 | [3] 0.041 | [4] 0.019 | Nexturastat A 0.027 | vemurafenib 0.042 | [5] 0.074 | [6] 0.008 | givinostat 0.093 | barasertib 0.079

ILRUN (UniProt Q9H6K1)
inactive: [1] 0.06 | [2] -0.02 | [3] 0.088 | [4] 0.005 | Nexturastat A 0.072 | vemurafenib 0.059 | [5] 0.135 | [6] -0.026 | givinostat -0.051 | barasertib -0.044

KEL (UniProt P23276)
inactive: [1] -0.004 | [2] -0.061 | [3] 0.117 | [4] 0.01 | Nexturastat A 0.117 | vemurafenib -0.009 | [5] -0.015 | [6] -0.014 | givinostat -0.056 | barasertib -0.029

LMBR1 isoform 3 (UniProt Q8WVP7)
UniProt Q8WVP7, sequence (Q8WVP7 whole entry, looked up): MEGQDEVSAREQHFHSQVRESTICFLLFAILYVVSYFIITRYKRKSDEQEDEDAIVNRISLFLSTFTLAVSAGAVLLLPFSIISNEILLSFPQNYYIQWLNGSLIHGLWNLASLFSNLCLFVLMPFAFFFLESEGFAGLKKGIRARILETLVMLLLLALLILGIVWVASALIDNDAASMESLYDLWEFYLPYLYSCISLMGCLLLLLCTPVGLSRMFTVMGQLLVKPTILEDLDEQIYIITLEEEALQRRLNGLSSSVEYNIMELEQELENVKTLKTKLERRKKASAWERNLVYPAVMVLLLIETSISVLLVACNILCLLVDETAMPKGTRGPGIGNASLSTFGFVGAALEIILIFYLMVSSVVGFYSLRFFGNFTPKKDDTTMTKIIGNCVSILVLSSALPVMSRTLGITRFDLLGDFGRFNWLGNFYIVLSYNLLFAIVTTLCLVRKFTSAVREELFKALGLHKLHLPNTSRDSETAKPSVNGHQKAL
inactive: [1] -0.156 | [2] 0.17 | [3] 0.128 | [4] 0.036 | Nexturastat A 0.134 | vemurafenib 0.049 | [5] 0.175 | [6] -0.086 | givinostat 0 | barasertib -0.007

LTV1 (UniProt Q96GA3)
inactive: [1] 0.044 | [2] -0.04 | [3] -0.04 | [4] -0.035 | Nexturastat A 0.248 | vemurafenib -0.075 | [5] -0.008 | [6] -0.011 | givinostat -0.025 | barasertib -0.075

IRF3 (UniProt Q14653)
inactive: [1] 0.18 | [2] -0.081 | [3] 0.011 | [4] 0.077 | Nexturastat A -0.046 | vemurafenib 0.074 | [5] 0.098 | [6] 0.011 | givinostat 0.031 | barasertib -0.015

INPP5B (UniProt P32019)
UniProt P32019, sequence (P32019 whole entry, looked up): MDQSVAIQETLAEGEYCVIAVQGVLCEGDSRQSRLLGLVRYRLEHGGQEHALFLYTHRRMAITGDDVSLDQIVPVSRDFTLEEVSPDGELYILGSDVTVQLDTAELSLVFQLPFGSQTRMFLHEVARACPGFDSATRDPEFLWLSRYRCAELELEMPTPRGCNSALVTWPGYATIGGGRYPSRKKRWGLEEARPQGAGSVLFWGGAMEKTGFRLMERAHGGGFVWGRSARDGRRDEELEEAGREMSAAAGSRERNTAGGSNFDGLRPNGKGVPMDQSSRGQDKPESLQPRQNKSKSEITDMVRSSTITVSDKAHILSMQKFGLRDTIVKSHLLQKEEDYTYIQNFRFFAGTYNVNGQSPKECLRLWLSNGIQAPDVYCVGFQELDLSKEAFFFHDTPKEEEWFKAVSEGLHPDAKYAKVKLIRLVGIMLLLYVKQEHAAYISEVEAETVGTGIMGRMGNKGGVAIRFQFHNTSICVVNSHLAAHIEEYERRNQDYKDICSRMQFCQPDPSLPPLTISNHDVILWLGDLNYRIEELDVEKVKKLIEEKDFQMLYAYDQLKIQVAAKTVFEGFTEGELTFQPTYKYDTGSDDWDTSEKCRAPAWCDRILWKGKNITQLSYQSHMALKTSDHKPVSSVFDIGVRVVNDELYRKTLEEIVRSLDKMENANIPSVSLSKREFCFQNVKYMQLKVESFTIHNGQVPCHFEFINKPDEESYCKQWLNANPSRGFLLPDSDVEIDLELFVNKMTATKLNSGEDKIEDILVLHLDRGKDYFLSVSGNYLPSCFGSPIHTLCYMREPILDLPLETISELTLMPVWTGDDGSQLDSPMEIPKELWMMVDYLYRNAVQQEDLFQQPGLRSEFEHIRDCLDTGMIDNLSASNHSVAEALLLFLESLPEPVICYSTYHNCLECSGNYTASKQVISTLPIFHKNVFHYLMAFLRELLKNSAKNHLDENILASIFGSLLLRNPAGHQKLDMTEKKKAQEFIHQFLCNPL
inactive: [1] 0.02 | [2] -0.06 | [3] -0.071 | [4] 0.007 | Nexturastat A 0.096 | vemurafenib -0.006 | [5] -0.004 | [6] 0.062 | givinostat 0.105 | barasertib 0.069

MCCC2 (UniProt Q9HCC0)
UniProt Q9HCC0, sequence (Q9HCC0 whole entry, looked up): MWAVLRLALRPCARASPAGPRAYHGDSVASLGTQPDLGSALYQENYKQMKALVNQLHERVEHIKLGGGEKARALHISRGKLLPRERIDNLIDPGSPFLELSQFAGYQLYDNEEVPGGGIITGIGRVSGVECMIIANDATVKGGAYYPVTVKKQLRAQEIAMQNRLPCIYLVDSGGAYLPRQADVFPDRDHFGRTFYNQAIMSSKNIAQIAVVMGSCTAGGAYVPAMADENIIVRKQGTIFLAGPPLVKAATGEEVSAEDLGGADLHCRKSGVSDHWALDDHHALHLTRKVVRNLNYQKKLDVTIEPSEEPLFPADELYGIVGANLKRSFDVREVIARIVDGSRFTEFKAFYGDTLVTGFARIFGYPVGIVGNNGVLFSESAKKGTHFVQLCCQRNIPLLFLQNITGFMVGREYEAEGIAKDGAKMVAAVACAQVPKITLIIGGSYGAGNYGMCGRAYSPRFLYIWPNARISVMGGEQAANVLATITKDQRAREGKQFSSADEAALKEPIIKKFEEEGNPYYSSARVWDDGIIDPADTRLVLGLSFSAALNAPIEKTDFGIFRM
inactive: [1] 0.048 | [2] -0.028 | [3] 0.026 | [4] 0.04 | Nexturastat A -0.04 | vemurafenib 0.011 | [5] 0.013 | [6] -0.028 | givinostat -0.049 | barasertib -0.02

LMNB2 (UniProt Q03252)
inactive: [1] -0.022 | [2] 0.015 | [3] -0.025 | [4] 0.063 | Nexturastat A -0.04 | vemurafenib 0.019 | [5] 0.045 | [6] -0.014 | givinostat 0.047 | barasertib 0.039

MIF (UniProt P14174)
UniProt P14174, sequence (P14174 whole entry, looked up): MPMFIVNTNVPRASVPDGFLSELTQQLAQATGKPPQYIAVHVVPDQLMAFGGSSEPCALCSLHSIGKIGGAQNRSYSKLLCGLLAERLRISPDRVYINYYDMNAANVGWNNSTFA
inactive: [1] 0.056 | [2] -0.014 | [3] 0.056 | [4] 0.098 | Nexturastat A -0.29 | vemurafenib -0.009 | [5] -0.047 | [6] -0.076 | givinostat -0.113 | barasertib -0.009

MAP2K2 (UniProt P36507)
inactive: [1] -0.018 | [2] 0.013 | [3] 0.009 | [4] 0.028 | Nexturastat A -0.001 | vemurafenib -0.008 | [5] -0.002 | [6] 0.17 | givinostat 0.014 | barasertib 0.011

MARK3 (UniProt P27448)
inactive: [1] -0.017 | [2] 0.02 | [3] 0.067 | [4] -0.029 | Nexturastat A 0.074 | vemurafenib 0 | [5] 0.004 | [6] 0.077 | givinostat 0.038 | barasertib 0.023

MFN2 (UniProt O95140)
inactive: [1] -0.021 | [2] -0.029 | [3] 0.018 | [4] 0.009 | Nexturastat A -0.022 | vemurafenib 0.019 | [5] 0.064 | [6] -0.004 | givinostat 0.01 | barasertib 0.025

LYPLA2 (UniProt O95372)
inactive: [1] 0.043 | [2] -0.131 | [3] 0.082 | [4] -0.056 | Nexturastat A -0.071 | vemurafenib 0.132 | [5] 0.038 | [6] -0.001 | givinostat -0.055 | barasertib -0.099

KIF11 (UniProt P52732)
inactive: [1] -0.032 | [2] -0.119 | [3] -0.005 | [4] -0.033 | Nexturastat A 0.155 | vemurafenib 0.071 | [5] 0.077 | [6] 0.076 | givinostat 0.09 | barasertib 0.049

MDN1 (UniProt Q9NU22)
inactive: [1] -0.023 | [2] -0.021 | [3] 0.034 | [4] 0.061 | Nexturastat A -0.009 | vemurafenib 0.02 | [5] 0.074 | [6] 0.027 | givinostat 0.083 | barasertib 0.047

MIEN1 (UniProt Q9BRT3)
UniProt Q9BRT3, sequence (Q9BRT3 whole entry, looked up): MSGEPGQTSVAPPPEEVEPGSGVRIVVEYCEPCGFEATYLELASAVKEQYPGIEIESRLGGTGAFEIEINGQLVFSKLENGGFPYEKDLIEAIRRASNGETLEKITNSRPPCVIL
inactive: [1] -0.011 | [2] -0.029 | [3] 0.036 | [4] -0.054 | Nexturastat A -0.002 | vemurafenib 0.081 | [5] 0.073 | [6] 0.016 | givinostat 0 | barasertib 0.132

MAP4K5 (UniProt Q9Y4K4)
UniProt Q9Y4K4, sequence (Q9Y4K4 whole entry, looked up): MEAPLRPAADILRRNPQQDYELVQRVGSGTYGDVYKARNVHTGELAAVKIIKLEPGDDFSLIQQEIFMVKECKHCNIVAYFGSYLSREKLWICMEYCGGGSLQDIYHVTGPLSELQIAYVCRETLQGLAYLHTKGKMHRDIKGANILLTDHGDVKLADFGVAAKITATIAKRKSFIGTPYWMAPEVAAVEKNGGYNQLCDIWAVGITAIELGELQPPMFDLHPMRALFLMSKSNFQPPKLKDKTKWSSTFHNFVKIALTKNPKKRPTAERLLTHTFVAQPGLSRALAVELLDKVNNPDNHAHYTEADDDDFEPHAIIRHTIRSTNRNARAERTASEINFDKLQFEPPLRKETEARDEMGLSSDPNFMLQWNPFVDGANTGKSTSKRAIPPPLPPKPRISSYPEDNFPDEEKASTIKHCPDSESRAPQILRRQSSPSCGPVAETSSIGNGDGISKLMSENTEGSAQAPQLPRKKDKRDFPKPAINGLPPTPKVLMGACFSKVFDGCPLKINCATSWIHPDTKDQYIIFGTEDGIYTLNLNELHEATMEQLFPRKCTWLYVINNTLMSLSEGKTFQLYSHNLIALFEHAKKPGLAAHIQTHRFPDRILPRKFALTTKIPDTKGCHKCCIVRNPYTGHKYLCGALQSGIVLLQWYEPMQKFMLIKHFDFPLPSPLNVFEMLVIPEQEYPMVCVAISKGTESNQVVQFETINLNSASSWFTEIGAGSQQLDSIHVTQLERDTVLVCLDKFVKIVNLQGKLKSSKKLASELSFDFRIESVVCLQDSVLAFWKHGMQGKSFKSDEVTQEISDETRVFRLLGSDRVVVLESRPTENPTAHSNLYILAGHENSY
inactive: [1] 0.01 | [2] 0.082 | [3] 0.025 | [4] -0.012 | Nexturastat A -0.042 | vemurafenib -0.025 | [5] -0.008 | [6] -0.047 | givinostat -0.024 | barasertib 0.1

LUC7L3 (UniProt O95232)
UniProt O95232, sequence (O95232 whole entry, looked up): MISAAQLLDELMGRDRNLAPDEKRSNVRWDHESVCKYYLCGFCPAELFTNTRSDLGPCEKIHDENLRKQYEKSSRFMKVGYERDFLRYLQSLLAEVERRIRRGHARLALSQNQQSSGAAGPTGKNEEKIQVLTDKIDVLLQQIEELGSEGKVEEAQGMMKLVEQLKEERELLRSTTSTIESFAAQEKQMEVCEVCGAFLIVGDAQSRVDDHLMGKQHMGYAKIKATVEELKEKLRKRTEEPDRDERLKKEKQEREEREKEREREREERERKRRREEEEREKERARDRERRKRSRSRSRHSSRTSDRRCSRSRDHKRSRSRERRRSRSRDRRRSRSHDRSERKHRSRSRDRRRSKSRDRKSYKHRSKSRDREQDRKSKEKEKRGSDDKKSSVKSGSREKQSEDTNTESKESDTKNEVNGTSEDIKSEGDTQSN
inactive: [1] -0.046 | [2] 0.034 | [3] -0.036 | [4] 0.086 | Nexturastat A -0.008 | vemurafenib 0.024 | [5] 0.013 | [6] -0.009 | givinostat 0.003 | barasertib 0.022

LAMP2 (UniProt P13473)
inactive: [1] 0 | [2] 0.093 | [3] -0.043 | [4] 0.066 | Nexturastat A -0.104 | vemurafenib 0.05 | [5] 0.048 | [6] -0.028 | givinostat -0.02 | barasertib 0.007

MDC1 (UniProt Q14676)
inactive: [1] -0.019 | [2] -0.037 | [3] -0.013 | [4] -0.076 | Nexturastat A 0.048 | vemurafenib -0.037 | [5] -0.008 | [6] 0.074 | givinostat 0.055 | barasertib -0.074

LRRFIP1 (UniProt Q32MZ4)
UniProt Q32MZ4, sequence (Q32MZ4 whole entry, looked up): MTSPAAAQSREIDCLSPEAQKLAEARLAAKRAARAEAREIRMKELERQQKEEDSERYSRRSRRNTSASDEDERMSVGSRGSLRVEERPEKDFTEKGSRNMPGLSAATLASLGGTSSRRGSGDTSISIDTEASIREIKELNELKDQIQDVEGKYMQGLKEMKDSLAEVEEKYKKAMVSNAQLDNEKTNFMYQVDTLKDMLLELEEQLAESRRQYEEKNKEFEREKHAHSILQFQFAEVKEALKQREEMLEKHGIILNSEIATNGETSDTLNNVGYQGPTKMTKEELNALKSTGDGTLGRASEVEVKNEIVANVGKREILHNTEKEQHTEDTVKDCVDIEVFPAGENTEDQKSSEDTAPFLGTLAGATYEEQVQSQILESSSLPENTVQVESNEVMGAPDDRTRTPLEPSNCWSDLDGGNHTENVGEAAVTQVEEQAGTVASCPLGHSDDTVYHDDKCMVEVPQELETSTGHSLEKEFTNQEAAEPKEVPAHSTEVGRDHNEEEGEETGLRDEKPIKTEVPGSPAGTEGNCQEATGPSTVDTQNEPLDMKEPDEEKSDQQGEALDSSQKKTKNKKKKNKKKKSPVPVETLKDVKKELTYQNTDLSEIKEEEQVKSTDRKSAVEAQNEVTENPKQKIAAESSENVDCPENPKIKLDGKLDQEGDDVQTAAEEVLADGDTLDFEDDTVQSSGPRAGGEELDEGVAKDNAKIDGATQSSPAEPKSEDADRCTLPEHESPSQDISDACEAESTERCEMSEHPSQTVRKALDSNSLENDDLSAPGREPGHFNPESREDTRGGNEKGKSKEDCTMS
inactive: [1] -0.024 | [2] 0.003 | [3] -0.012 | [4] -0.01 | Nexturastat A 0.005 | vemurafenib -0.019 | [5] -0.027 | [6] -0.002 | givinostat 0.014 | barasertib 0.004

ILVBL (UniProt A1L0T0)
UniProt A1L0T0, sequence (A1L0T0 whole entry, looked up): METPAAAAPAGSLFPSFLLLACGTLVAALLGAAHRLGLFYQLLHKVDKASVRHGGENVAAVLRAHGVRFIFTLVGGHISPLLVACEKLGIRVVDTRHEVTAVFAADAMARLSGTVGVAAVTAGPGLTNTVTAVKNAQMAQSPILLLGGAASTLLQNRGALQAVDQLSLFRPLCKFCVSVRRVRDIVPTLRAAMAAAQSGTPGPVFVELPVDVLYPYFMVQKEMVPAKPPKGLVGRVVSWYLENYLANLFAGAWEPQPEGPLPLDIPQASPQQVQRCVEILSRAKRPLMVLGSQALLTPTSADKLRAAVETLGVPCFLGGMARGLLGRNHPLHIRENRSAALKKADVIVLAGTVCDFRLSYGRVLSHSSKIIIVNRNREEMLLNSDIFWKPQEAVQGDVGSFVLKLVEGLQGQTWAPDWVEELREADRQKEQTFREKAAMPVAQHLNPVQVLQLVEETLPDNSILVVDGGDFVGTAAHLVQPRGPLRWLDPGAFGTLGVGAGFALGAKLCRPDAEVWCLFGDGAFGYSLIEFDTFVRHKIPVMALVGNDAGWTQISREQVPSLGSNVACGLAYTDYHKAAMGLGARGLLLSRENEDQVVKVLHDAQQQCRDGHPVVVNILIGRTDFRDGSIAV
inactive: [1] -0.021 | [2] -0.052 | [3] 0.005 | [4] -0.051 | Nexturastat A 0.007 | vemurafenib 0.037 | [5] 0.049 | [6] 0.004 | givinostat -0.002 | barasertib 0.021

KCTD10 (UniProt Q9H3F6)
inactive: [1] -0.055 | [2] 0.022 | [3] -0.025 | [4] 0.017 | Nexturastat A 0.051 | vemurafenib -0.013 | [5] -0.029 | [6] 0.024 | givinostat 0.025 | barasertib 0.021

MGST1 (UniProt P10620)
inactive: [1] 0.062 | [2] 0.044 | [3] -0.017 | [4] 0.017 | Nexturastat A -0.07 | vemurafenib 0.067 | [5] -0.007 | [6] -0.093 | givinostat -0.027 | barasertib -0.035

Source: the supplement of paper PMC10849652
